66 compounds from PubChem BioAssay AID1851 (National Center for Advancing Translational Sciences (NCATS), 2009) can be followed below.

Several values for one entry are separate records, joined by “and”; a condition that tells them apart may be missing. Equal values may be shown once. The campaign covered roughly 16,000 compounds. About 5,700 (36%) were called active. Another 24% or so got no clear call; they are omitted. Calls follow the shape of the dose curve; as a rule, active = well fitted curve in the direction sought with a large enough effect; inconclusive = small, poorly fitted or top-dose-only effect, or effect the other way; inactive = no such curve, though single readings can be large or run the other way. The list shows a part of the results. Where a structure was tested more than once in an assay, its records may differ in their call.
% is scaled to controls: 0 for no effect and ±100 for the full control effect.

Chain of Cytochrome P450 1A2 (Homo sapiens) (P05177 whole entry, looked up): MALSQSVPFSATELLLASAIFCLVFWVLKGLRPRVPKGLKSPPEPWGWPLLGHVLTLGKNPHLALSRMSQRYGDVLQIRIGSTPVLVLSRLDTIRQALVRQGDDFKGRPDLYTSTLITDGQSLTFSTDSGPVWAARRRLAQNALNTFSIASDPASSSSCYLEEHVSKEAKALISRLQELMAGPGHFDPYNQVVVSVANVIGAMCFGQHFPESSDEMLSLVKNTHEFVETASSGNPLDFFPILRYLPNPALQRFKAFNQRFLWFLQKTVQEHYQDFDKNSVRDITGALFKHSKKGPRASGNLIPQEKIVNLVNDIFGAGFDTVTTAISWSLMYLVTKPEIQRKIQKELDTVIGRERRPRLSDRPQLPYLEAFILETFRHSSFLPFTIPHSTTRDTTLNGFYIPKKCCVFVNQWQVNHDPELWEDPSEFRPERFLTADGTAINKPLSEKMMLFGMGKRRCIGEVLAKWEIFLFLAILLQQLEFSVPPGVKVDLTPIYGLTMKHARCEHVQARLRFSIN

This assay concerns the target Cytochrome P450 1A2 (Homo sapiens) (UniProt P05177). Briefly: Cytochrome panel assay with activity outcomes. The following applies: recombinant CYP, pro-luciferin dealkylation, luminescence, p450-cyp1a2; series mostly up to 57.1 µM.
On to `Cc1cc(C(F)F)n2nc(C(=O)Nc3sc4c(c3C#N)CCC(C)C4)nc2n1` (stereo unspecified), for which the AC50 result was “inactive”.

With `O=c1c2c(-c3cccs3)csc2ncn1-c1ccc(Br)cc1`, the half-maximal activity concentration (AC50) is 0.794 µM (active).

With `CCN1CCCC1CNC(=O)CCNC(=O)c1cc(OC)c(OC)c(OC)c1` (stereo unspecified), the AC50 result is “inactive”.

On to `CCOC(=O)c1sc(=N)n(-c2ccc(OC)cc2)c1C`, for which the concentration at half-maximal activity (AC50) is 1.26 µM (active).

As for `COc1ccc(S(=O)(=O)N(CC(=O)NCC2CCCO2)c2ccc(F)cc2)cc1OC` (stereo unspecified), the AC50 entry was “inactive”.

For the compound `CCn1c(-c2ccccc2Cl)nn(CC(=O)Nc2ccccc2OC)c1=S`, the AC50 result is “inactive”.

Turning to `CC(C)c1ccc(N(C(=O)C(F)(F)F)C(C(=O)NC2CCCCC2)c2ccncc2)cc1` (stereo unspecified), the AC50 entry is “inactive”.

For `CC(=O)O[C@H]1C2=CO[C@H](C)[C@H]3[C@H]4C5=C([C@H](O)[C@H]6O[C@@H]6C5=O)[C@H](O[C@H]4C)[C@@]23C(=O)[C@H]2O[C@@H]21`, the activity, negative = inhibition was -0.486% [at 11.4 µM] (inactive).

With `NCCNCC1CCNCC1`, the activity, negative = inhibition is -3.59% [at 2.29 µM] (inactive).

Regarding `Clc1ccc(CO[C@@H](Cn2ccnc2)c2ccc(Cl)cc2Cl)cc1`, the AC50 was 0.1 µM (active).

As for `COc1ccc(NC(=O)C2CC(=O)NC3=C2C(=O)CC(C)(C)C3)cc1` (stereo unspecified), the AC50 entry is “inactive”.

Take `COC(=O)c1c(C)[nH]c(O)c1C=Nc1ccc(C(C)C)cc1`: the concentration at half-maximal activity (AC50) was 5.62 µM (active).

As to `COC(=O)c1ccccc1NC(=O)c1ccc(F)cc1`, the concentration at half-maximal activity (AC50) was 0.2 µM (active).

Take `COc1ccc(C(=O)NCC(c2ccc(F)cc2)N2CCOCC2)cc1S(=O)(=O)N1CCCC1` (stereo unspecified): the AC50 is 10 µM (active).

As for `Cc1ccc(-n2nnnc2-c2cnc3ccc(Cl)cc3c2-c2ccccc2)cc1`, the AC50 entry was “inactive”.

On to `Cc1cc(NC(=O)c2ccc(S(=O)(=O)N(C)C)cc2)n(-c2ccccn2)n1`, for which the AC50 result is “inactive”.

For the compound `COc1ccccc1CNc1ccnc(-c2cccc(C#N)c2)n1`, the concentration at half-maximal activity (AC50) is 0.794 µM (active).

`O=C(CSCc1ccccc1Cl)NN1C(=O)c2ccccc2C1=O`: the AC50 is 14.1 µM (active).

Regarding `CN(C)c1nc(-c2ccoc2)nc2ccccc12`, the AC50 is 0.501 µM (active).

On to `COc1ccc(OC)c2[nH]c(=O)c(CCNC(=O)COc3ccccc3)cc12`, for which the AC50 is 11.2 µM (active).

Turning to `CN1CCN(c2ncc3nc(-c4cccs4)c(=O)n(-c4ccccc4)c3n2)CC1`, the half-maximal activity concentration (AC50) is 3.16 µM (active).

Turning to `Cc1nc2cc(NC(=O)CSc3nc4c(C)cccc4cc3C#N)ccc2s1`, the AC50 was 2.82 µM (active).

For `Cc1c(NC(=O)C(C)N2C(=O)c3ccccc3C2=O)c(=O)n(-c2ccccc2)n1C` (stereo unspecified), the AC50 result was “inactive”.

As for `COCCNC(=O)COc1ccc(OCCNC[C@@H](O)COc2ccccc2)cc1`, the AC50 result is “inactive”.

Regarding `OCCN1CCOCCOCCN(CCO)CCN(CCO)CC1`, the AC50 result was “inactive”.

Regarding `Oc1oc(-c2ccccc2)nc1C=Nc1ccccc1`, the AC50 is 0.316 µM (active).

In the case of `O=C(NC1(C(F)(F)F)C(=O)Nc2c1c(=O)[nH]c(=O)n2-c1ccc(F)cc1)c1cccnc1` (stereo unspecified), the AC50 entry is “inactive”.

As to `COc1cccc(C2=NOC(C(=O)Nc3cccnc3)C2)c1` (stereo unspecified), the concentration at half-maximal activity (AC50) is 10 µM (active).

Consider `COc1cc(C(=O)NCCC(=O)NCc2ccc3c(c2)OCO3)cc(OC)c1OC`, for which the AC50 is 20 µM (active).

On to `Cc1nn(CC(=O)NCc2ccccc2)c(C)c1[N+](=O)[O-]`, for which the AC50 entry was “inactive”.

`COCC(=O)N1CCC2(CCCN(C(=O)Nc3ccc(OC)cc3)C2)CC1`: the AC50 result is “inactive”.

For `CC(N)=NCCCC[C@H](N)C(=O)O`, the AC50 result was “inactive”.

Take `Cn1nccc1C(=O)Nc1ccc(Cl)cc1`: the half-maximal activity concentration (AC50) is 4.47 µM (active).

For `COCCn1c(=O)c(-c2ccc(OC)cc2)nc2cnc(N3CCNCC3)nc21`, the AC50 was 6.31 µM (active).

On to `COc1ccc(NC(C)=O)cc1NC(=O)CN1CCN(C2c3ccccc3-c3ccccc32)CC1`, for which the half-maximal activity concentration (AC50) is 28.2 µM (active).

Regarding `Cc1ccc(OCC(=O)NNC(=O)CCc2ccccc2)cc1`, the AC50 entry was “inactive”.

For the compound `CC(/C=C/c1ccco1)=N/NC(=O)c1ccccc1Cl`, the AC50 is 17.8 µM (active).

With `Cc1cc(/C=N/n2cnnc2)c(C)n1-c1ccc(OCc2ccccc2F)cc1`, the half-maximal activity concentration (AC50) was 12.6 µM (active).

Turning to `NCc1ccccc1CC(=O)N[C@@H]1C(=O)N2C(C(=O)O)=C(CSc3nnnn3CC(=O)O)CS[C@@H]12`, the AC50 entry is “inactive”.

On to `Cc1ccc(C(=O)Nc2cc3c(oc2=O)CCCC3=O)cc1`, for which the half-maximal activity concentration (AC50) was 14.1 µM (active).

Consider `CN(C)C(=O)c1ccc(-c2cncnc2NCCc2cnc[nH]2)cc1`, for which the concentration at half-maximal activity (AC50) was 12.6 µM (active).

Take `Fc1ccc2c(c1)C1C=CCC1C(c1cc3c(cc1Br)OCO3)N2` (stereo unspecified): the AC50 is 0.891 µM (active).

Turning to `CC(C)C(=O)Cc1ccc2ccccc2n1`, the half-maximal activity concentration (AC50) is 3.16 µM (active).

With `Cc1ccnn2cc3c(=O)n(C)c(=O)n(C)c3c12`, the AC50 is 12.6 µM (active).

For the compound `Cc1cccc(N(C)S(=O)(=O)c2ccc3[nH]c(=O)c(=O)[nH]c3c2)c1`, the AC50 entry is “inactive”.

Regarding `CN(C)c1ccc(-c2cncnc2NCc2cccnc2)cc1`, the AC50 is 1 µM (active).

In the case of `CN(CCO)Cc1ncccc1O`, the activity, negative = inhibition was -10% [at 2.29 µM] (inactive).

`NCCCCNCCCN`: the AC50 entry is “inactive and 31.6 µM (active)”.

Turning to `COC(=O)N1CCC2(CC1)CCN(c1ccncc1)CC2`, the AC50 entry is “inactive”.

Take `Cc1ccc(OCCCOc2cccc3cccnc23)cc1C`: the concentration at half-maximal activity (AC50) was 2.82 µM (active).

Regarding `CC(C)(C)NC(=O)C(c1ccccn1)N(C(=O)C1CSC(=O)C1)c1ccc(F)cc1` (stereo unspecified), the AC50 result is “inactive”.

As to `CCC(=O)Nc1cccc(-c2nnc(-c3cccc(NC(=O)CC)c3)o2)c1`, the AC50 result was “inactive”.

On to `O=C1[C@H]2[C@H]3[C@H](O)[C@H](O)C/C(=N/OCc4ccccc4)[C@@H]3CC[C@@H]2C(=O)N1Cc1ccc2c(c1)OCO2`, for which the activity, negative = inhibition was -8.98% [at 11.4 µM] (inactive).

For `OC[C@H]1NC[C@H](O)[C@@H](O)[C@H]1O`, the AC50 result was “inactive”.

For the compound `CNc1nc(-c2ccccc2Cl)nc2ccccc12`, the concentration at half-maximal activity (AC50) is 0.126 µM (active).

As for `CC(Sc1nc(NCc2ccccc2)nc(N(C)C)n1)C(=O)Nc1ccccc1` (stereo unspecified), the AC50 result is “inactive”.

In the case of `CCc1c(O)c2c(c(O)c1C(C)=O)C(=O)c1c(cc(O)c(C(=O)O)c1C(=O)O)C2=O`, the activity, negative = inhibition was -33.1% [at 11.4 µM] (inactive).

Take `CSc1nnc(-c2sccc2OCc2ccccc2)n1C`: the half-maximal activity concentration (AC50) was 7.08 µM (active).

Consider `C=C1C(=O)O[C@@H]2[C@@H]1CC/C(C)=C\CC[C@@]1(C)O[C@H]21`, for which the AC50 entry was “inactive”.

In the case of `Cc1ccccc1-c1ccc2ncnc(NCc3cccs3)c2c1`, the AC50 is 2.51 µM (active).

For the compound `COc1cccc2c1OC[C@@H](CO)[C@H]2N(C)C(=O)Nc1ccc(Cl)cc1Cl`, the AC50 entry is “inactive”.

As to `O=C(O)c1cc2c(o1)CCC/C2=N\O`, the AC50 result is “inactive”.

On to `O=c1c(-c2nc3ccccc3s2)cccn1Cc1ccccc1`, for which the AC50 is 1.78 µM (active).

`CN(C/C=C\c1ccccc1)Cc1cccc2ccccc12`: the concentration at half-maximal activity (AC50) is 2 µM (active).

As to `CCOC(=O)N1CCC(NC(=O)c2cc(S(=O)(=O)N3CCCC3)cn2C)CC1`, the AC50 result was “inactive”.

Regarding `CC[C@](N)(C(=O)O)C(C)C`, the activity, negative = inhibition was -14.6% [at 11.4 µM] (inactive).
